Common to all, as to assay: DAPPL (digital affinity profiling via proximity ligation, sequencing); 10 mM Tris-HCl pH 7.5, 50 mM NaCl, 1 mM DTT, 4% glycerol, room temperature, 30 min; GST-TFs on glutathione beads, 16-mer random dsDNA library, 0.1% formaldehyde crosslink after washing; high values mean tight binding
Holding throughout (conditions): protein: recombinant; tags: N-terminal GST; dsDNA, one strand shown

Assay [1] has as its target T1, FLI1 (Homo sapiens, UniProt Q01543 1-452).
T1 sequence: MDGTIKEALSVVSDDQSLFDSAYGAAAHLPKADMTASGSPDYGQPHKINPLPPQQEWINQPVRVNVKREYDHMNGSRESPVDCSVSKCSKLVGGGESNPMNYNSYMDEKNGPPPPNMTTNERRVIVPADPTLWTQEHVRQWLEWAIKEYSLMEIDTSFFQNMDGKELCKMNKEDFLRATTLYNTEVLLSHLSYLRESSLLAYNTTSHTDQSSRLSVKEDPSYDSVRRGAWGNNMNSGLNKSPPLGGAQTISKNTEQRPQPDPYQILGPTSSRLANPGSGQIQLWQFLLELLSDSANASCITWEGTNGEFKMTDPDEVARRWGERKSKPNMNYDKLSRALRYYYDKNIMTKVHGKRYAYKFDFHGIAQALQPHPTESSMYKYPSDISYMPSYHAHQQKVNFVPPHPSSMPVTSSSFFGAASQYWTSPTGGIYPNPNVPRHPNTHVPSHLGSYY
The essentials:
(§1)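 Binding signal is defined as a hexamer's read frequency for one factor over its frequency for the tag-only sample. To obtain reads, GST-fused human transcription factors were expressed in yeast, captured on glutathione beads, barcoded with DNA and pooled with that sample. Pools met 200 nmole of a 16-mer random double-stranded DNA library in Tris/NaCl/DTT/glycerol buffer for 30 min at room temperature before washing, 0.1% formaldehyde crosslinking, proximity ligation (BsaI/T4 ligase, 1 h, 37 °C), PCR and Illumina NextSeq500 sequencing.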

Assay [2] deals with T2, ELK1 (Homo sapiens, UniProt P19419 1-428).
T2 sequence: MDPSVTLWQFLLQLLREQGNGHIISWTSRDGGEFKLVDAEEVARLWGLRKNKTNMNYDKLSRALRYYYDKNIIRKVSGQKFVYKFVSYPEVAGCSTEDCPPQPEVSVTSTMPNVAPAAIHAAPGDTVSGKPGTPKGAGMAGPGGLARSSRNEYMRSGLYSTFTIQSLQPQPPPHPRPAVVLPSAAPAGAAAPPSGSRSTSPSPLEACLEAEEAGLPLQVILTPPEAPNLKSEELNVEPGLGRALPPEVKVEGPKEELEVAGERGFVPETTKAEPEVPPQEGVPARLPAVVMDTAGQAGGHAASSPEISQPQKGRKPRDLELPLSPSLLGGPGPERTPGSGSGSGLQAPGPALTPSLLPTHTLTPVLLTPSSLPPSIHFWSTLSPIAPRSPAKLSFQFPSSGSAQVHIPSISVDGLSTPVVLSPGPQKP
An outline of the steps: as §1

Assay [3] concerns the target T3, GABPA (Homo sapiens, UniProt Q06546 1-454).
T3 sequence: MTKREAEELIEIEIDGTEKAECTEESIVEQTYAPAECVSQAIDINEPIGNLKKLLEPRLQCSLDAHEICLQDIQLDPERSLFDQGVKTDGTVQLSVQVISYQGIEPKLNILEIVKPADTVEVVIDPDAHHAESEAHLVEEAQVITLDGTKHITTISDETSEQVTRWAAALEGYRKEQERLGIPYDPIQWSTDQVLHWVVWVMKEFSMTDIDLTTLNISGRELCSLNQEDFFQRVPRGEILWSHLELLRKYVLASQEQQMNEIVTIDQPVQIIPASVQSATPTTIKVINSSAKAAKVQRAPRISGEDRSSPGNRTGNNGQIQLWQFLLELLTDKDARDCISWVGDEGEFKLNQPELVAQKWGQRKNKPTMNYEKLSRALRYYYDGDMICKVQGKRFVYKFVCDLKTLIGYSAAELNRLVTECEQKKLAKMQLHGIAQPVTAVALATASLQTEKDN
An outline of the steps:
as §1

Assay [4] deals with T4, ERG (Homo sapiens, UniProt P11308 1-479).
T4 sequence: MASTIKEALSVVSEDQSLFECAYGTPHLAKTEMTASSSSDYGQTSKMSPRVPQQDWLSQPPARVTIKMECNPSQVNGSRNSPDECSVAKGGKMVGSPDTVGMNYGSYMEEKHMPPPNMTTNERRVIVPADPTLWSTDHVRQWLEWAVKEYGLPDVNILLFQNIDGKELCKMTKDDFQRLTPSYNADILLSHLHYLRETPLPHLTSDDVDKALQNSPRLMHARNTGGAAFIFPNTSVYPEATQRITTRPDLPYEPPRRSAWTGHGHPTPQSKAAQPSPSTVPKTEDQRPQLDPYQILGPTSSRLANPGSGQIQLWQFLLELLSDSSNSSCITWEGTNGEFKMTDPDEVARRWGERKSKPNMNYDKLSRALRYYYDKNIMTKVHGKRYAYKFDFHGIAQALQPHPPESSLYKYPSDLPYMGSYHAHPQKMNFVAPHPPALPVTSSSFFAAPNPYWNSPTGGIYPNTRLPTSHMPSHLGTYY
The essentials: as §1

The target in assay [5] is ELF1 (Homo sapiens, UniProt P32519 1-619). An outline of the steps: as §1
ELF1, sequence (P32519 whole entry): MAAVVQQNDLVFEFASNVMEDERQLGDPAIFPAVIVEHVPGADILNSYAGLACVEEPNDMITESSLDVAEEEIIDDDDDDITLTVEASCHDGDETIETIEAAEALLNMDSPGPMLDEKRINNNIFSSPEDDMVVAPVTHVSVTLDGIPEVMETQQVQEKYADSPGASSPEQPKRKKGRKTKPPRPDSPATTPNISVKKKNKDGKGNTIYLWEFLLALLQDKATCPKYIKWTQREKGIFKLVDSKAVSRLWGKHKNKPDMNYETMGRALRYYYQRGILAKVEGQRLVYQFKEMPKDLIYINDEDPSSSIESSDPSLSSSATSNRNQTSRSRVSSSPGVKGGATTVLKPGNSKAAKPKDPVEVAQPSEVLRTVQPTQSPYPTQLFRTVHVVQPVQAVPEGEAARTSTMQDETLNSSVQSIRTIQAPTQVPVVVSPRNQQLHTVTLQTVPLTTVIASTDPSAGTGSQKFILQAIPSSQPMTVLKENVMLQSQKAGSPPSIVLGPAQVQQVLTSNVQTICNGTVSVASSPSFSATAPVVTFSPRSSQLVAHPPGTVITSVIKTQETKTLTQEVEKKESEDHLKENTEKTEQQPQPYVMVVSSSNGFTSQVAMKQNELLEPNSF
Assay [6] addresses T5, EHF (Homo sapiens, UniProt Q9NZC4 1-300).
T5 sequence: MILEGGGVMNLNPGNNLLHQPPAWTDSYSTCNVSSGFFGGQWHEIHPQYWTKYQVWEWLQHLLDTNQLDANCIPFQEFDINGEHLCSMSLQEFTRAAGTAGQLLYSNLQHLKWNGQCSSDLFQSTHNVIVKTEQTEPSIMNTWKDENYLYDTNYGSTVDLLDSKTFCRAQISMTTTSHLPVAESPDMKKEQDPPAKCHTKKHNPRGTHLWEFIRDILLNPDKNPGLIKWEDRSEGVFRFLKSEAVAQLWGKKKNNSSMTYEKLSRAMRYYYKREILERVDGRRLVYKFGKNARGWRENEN
An outline of the steps: as §1

In assay [7] the target is SPI1 (Homo sapiens, UniProt P17947 1-270). An outline of the steps:
as §1

Assay [8] addresses SPIB (Homo sapiens, UniProt Q01892 1-262). An outline of the steps: as §1
Assay [9] addresses T6, ELK3 (Homo sapiens, UniProt P41970 1-407).
T6 sequence: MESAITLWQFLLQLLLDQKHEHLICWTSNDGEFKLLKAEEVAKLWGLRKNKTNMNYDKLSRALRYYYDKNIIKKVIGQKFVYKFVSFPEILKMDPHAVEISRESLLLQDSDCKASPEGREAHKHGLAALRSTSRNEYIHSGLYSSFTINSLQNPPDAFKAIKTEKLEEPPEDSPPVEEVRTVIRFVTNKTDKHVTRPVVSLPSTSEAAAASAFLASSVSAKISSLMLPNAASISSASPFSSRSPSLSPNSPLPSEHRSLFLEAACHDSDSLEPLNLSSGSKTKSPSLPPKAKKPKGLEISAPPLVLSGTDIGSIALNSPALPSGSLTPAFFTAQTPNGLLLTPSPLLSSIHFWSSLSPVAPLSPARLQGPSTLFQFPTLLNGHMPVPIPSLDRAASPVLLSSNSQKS
An outline of the steps: as §1

In assay [10] the target is T7, FEV (Homo sapiens, UniProt Q99581 1-238).
T7 sequence: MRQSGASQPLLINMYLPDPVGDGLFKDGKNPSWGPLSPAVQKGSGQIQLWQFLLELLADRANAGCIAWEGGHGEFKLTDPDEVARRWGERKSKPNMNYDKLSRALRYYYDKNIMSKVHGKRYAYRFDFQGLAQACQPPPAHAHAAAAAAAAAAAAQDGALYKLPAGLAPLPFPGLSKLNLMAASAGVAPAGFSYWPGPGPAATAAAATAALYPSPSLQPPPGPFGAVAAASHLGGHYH
The essentials:
as §1

Assay [11] deals with ETV5 (Homo sapiens, UniProt P41161 1-510). An outline of the steps: as §1
ETV5, sequence (P41161 whole entry): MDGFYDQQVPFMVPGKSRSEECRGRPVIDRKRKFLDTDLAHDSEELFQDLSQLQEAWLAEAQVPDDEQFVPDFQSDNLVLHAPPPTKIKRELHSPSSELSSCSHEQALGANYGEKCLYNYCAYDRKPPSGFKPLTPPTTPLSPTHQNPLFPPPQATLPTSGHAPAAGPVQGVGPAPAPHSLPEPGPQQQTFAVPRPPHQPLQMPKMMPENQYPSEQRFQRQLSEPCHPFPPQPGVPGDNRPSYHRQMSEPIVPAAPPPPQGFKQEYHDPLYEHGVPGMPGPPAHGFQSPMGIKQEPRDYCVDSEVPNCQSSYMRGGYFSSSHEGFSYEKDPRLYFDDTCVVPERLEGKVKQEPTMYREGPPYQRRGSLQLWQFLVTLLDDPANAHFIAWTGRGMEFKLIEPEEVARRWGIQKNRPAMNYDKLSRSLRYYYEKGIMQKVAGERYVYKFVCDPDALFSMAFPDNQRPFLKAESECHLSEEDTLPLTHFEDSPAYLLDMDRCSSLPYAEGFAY
Assay [12] concerns the target T8, SPIC (Homo sapiens, UniProt Q8N5J4 1-248).
T8 sequence: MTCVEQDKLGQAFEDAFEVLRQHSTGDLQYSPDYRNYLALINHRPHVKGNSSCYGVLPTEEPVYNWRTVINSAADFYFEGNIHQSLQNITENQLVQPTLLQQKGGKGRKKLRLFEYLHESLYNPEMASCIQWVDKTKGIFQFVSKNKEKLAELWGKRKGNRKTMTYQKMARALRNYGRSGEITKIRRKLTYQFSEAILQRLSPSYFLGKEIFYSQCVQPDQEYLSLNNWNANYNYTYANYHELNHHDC
The essentials:
as §1

In assay [13] the target is ELF4 (Homo sapiens, UniProt Q99607 1-663). An outline of the steps: as §1
ELF4, sequence (Q99607 whole entry): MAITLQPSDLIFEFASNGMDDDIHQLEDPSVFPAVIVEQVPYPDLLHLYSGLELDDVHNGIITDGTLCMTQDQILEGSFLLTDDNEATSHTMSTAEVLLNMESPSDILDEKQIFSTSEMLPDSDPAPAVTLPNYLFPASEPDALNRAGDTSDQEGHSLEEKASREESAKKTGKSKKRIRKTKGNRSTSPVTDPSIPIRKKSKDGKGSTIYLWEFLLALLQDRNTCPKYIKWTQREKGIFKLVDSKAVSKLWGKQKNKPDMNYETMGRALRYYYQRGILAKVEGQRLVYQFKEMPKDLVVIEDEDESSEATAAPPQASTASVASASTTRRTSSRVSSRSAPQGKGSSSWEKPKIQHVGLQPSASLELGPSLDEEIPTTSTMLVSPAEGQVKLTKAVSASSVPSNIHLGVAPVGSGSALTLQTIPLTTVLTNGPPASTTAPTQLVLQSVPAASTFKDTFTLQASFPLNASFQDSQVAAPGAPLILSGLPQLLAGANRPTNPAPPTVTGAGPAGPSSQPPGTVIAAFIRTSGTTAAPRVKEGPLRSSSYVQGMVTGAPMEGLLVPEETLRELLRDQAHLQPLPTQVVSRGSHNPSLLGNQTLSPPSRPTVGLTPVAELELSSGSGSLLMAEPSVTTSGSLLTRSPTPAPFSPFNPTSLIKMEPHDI
The target in assay [14] is T9, ELK4 (Homo sapiens, UniProt P28324-2 1-405).
T9 sequence: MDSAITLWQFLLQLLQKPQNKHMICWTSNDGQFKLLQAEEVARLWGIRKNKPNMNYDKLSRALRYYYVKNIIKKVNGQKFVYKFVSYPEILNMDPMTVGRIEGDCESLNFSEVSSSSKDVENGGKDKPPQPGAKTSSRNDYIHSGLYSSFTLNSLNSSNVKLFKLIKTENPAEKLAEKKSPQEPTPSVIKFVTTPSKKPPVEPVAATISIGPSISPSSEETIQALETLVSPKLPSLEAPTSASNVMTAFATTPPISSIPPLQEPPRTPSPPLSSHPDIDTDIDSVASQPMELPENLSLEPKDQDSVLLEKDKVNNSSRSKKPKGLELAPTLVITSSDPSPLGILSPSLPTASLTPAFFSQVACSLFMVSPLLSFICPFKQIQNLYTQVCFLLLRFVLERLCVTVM
The essentials:
as §1

Assay [15] concerns the target T10, ETV2 (Homo sapiens, UniProt O00321 1-342).
T10 sequence: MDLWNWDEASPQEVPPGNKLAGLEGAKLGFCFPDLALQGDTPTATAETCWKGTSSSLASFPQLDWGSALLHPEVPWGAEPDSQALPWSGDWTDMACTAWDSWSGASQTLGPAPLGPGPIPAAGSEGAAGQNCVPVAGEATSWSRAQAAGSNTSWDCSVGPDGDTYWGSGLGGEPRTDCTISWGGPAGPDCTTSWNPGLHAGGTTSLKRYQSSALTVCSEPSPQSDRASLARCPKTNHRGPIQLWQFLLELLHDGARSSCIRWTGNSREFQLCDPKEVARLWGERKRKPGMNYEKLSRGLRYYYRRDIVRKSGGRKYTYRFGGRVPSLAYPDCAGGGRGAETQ
An outline of the steps: as §1

Assay [16] addresses T11, ELF3 (Homo sapiens, UniProt P78545 1-371).
T11 sequence: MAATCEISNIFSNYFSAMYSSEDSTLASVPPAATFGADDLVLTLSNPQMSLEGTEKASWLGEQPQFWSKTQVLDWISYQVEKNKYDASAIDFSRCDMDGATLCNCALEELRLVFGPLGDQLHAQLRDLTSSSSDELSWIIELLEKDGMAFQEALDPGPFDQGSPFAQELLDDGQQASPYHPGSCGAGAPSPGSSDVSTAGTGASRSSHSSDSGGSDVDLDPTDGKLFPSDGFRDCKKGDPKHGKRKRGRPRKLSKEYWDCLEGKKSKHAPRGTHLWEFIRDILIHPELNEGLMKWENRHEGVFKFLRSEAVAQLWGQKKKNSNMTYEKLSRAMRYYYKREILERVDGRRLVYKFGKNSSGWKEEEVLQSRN
The essentials:
as §1

Assay [17] addresses ETV1 (Homo sapiens, UniProt P50549 1-477). The essentials:
as §1

ETV1, sequence (P50549 whole entry): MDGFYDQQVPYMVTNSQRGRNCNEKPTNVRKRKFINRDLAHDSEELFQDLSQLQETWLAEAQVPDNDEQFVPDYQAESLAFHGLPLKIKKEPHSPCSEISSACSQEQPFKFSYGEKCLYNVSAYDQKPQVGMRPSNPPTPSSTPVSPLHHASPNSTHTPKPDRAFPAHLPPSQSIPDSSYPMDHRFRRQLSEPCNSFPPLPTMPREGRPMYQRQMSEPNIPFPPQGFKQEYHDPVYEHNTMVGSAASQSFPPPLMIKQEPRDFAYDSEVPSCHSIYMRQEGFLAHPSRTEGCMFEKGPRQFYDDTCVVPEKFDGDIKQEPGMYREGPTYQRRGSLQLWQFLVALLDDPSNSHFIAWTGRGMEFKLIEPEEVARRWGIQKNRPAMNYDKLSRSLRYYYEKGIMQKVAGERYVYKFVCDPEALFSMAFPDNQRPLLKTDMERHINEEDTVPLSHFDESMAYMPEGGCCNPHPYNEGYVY
SPIB, sequence (Q01892 whole entry): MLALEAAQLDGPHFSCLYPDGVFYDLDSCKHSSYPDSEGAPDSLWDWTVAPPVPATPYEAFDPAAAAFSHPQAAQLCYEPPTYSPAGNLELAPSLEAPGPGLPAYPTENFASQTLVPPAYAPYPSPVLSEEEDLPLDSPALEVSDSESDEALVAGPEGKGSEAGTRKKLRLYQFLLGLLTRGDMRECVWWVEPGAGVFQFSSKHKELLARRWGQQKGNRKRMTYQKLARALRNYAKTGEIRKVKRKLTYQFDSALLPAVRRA

Take ACCTGA: the binding signal in [1] is 1.06 fold enrichment (6-mer frequency, TF over GST control); in assay [2] it was 1.12 fold enrichment (6-mer frequency, TF over GST control); in assay [3], 1.03 fold enrichment (6-mer frequency, TF over GST control); in assay [4] it was 1.12 fold enrichment (6-mer frequency, TF over GST control); in [5], 1.14 fold enrichment (6-mer frequency, TF over GST control); in assay [6], 1.09 fold enrichment (6-mer frequency, TF over GST control). In addition, the binding signal in assay [7] is 1.01 fold enrichment (6-mer frequency, TF over GST control); in [8], 1.1 fold enrichment (6-mer frequency, TF over GST control); in assay [9], 1.07 fold enrichment (6-mer frequency, TF over GST control); in assay [10] it was 1.13 fold enrichment (6-mer frequency, TF over GST control); in assay [11] it was 1.07 fold enrichment (6-mer frequency, TF over GST control); in assay [12], 1 fold enrichment (6-mer frequency, TF over GST control). The binding signal is 1.15 fold enrichment (6-mer frequency, TF over GST control) in assay [13]; 1.14 fold enrichment (6-mer frequency, TF over GST control) in [14]; 1.02 fold enrichment (6-mer frequency, TF over GST control) in assay [15]; 1.14 fold enrichment (6-mer frequency, TF over GST control) in assay [16]; 1.06 fold enrichment (6-mer frequency, TF over GST control) in assay [17].

These data come from paper PMC7862700, “An all-to-all approach to the identification of sequence-specific readers for epigenetic DNA modifications on cytosine”.
